# G9a inh = inhibitors of human histone lysine methyltransferase G9a; G9a H3K9 monomethylation, AlphaScreen, 2 h; Potency, µM (titrated, usually from 102 µM), usual class: inhibitors; 350,000 tested, 8.8% active; note: nearly all actives have a fitted effect of over 75% in size
#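 Step 1: enzyme (final 20 nM) with compound, 15 min RT. Step 2: substrate peptide 500 nM and SAM 20 uM, 2 h RT. Step 3: anti-H3K9me1 antibody and AlphaScreen beads, 10 min, then plate read.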
# 12-LOX inh = blocks human arachidonate 12S-lipoxygenase; P18054; purified 12hLO, xylenol orange hydroperoxide absorbance; Potency, µM (titrated, usually from 108 µM), hits mostly inhibitors; 580,000 tested, 1.1% active
#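 Hydroperoxide product was detected by ferrous iron/xylenol orange as the 573 to 405 nm absorbance ratio. Arachidonic acid at 40 uM (final) was turned over for 30 min at room temperature by 150 nM human 12hLO, pH 7.0 Hepes buffer, after 15 min compound preincubation.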
# BAZ2B block = BAZ2B (human) inhibition; Q9UIF8; AlphaScreen BAZ2B-H3K14Ac peptide displacement; Potency, µM (titrated, usually from 114 µM), actives largely listed as inhibitors; 360,000 tested, 4.4% active; AID 504333; note: nearly all actives have a fitted effect of over 60% in size
#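 AlphaScreen displacement of biotin-H3(5-23)K14Ac peptide (50 nM final) from BAZ2B (50 nM final) in PBS pH 7.4, 0.01% Tween-20; complex preformed 30 min RT, then compounds (top 110 uM) 30 min RT, beads 20 min dark.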
# PLK1 PBD block = blocks phosphopeptide binding to human PLK1 polo-box domain; AID 720504; 360,000 tested, 2.8% active; Potency, µM, usual class: inhibitors; Plk1 PBD binding of FITC phosphopeptide, fluorescence polarization; P53350; note: series mostly up to about 57 µM; nearly all actives have a fitted effect of over 65% in size
# HP1b chromo inh = blocks HP1-beta chromodomain binding to methylated histone tails. AID 540317. AlphaScreen HP1-beta / biotin-H3K9me3 peptide binding. 390,000 tested, 0.56% active. Potency, µM (top dose mostly 114 µM), most hits filed as inhibitors. P83916; note: nearly all actives have a fitted effect of over 70% in size
#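 HP1-beta protein (50 nM final) preincubated 30 min at room temperature with biotinylated H3(1-18)K9me3 peptide (50 nM) in PBS pH 7.4, 0.01% Tween-20, then compound added for 30 min. AlphaScreen streptavidin donor/nickel chelate acceptor beads (10 ug/mL final), 30 min dark, luminescence read.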
# JMJD2A Tudor inh = blocks the human JMJD2A Tudor domain. AlphaScreen JMJD2A-Tudor / H3K4me3 peptide binding. Potency, µM (titrated, usually from 114 µM), actives largely listed as inhibitors. 390,000 tested, 4.4% active; note: nearly all actives have a fitted effect of over 50% in size
# Hits are given with their value; – = inactive; ? = inconclusive; · = no result shown; [ ] = dose if it differs, or a comment. Only some compounds are listed: those with a hit (about 9% of all), similar ones and a draw of the others. Calls come from the whole dose curve; as a rule, active = well fitted curve in the direction sought with a large enough effect; inconclusive = small, poorly fitted or top-dose-only effect, or another doubt; inactive = no such curve, though single readings can be large; an effect the other way counts as inactive or inconclusive.
SMILES,G9a inh,12-LOX inh,BAZ2B block,PLK1 PBD block,HP1b chromo inh,JMJD2A Tudor inh
CC(=O)c1ccc(NC(=O)C2C3C=CC(C3=C(c3ccccc3)c3ccccc3)C2C(=O)O)cc1 (centres undefined),?,?,?,42µM,–,–
Cc1ccc(S(=O)(=O)CC(=O)c2ccccc2[N+](=O)[O-])cc1,–,–,–,–,–,–
O=C(Nc1ccc(S(=O)(=O)N2CCCCC2)cc1)C1=NN(c2ccccc2)C(=O)CC1,·,–,·,·,·,·
COc1cccc(SCC(=O)c2ccc3c(c2)CCC(=O)N3)c1,·,35µM,·,·,·,·
NC(=O)CCC[C@H]1NC[C@@H]2C[C@H]1CN(Cc1ccccc1)C2,·,–,·,·,·,·
CCN1C(=O)C2(CCN(S(=O)(=O)c3cc(C)ccc3C)CC2)c2ccccc21,·,–,·,·,·,·
CSCCC(c1nc2ccccc2[nH]1)n1c(=O)c(-c2cccnc2)nc2ccccc21 (centres undefined),·,–,·,–,·,·
O=c1[nH]c(/C=C\c2ccc(O)c(O)c2)nc(O)c1[N+](=O)[O-],40µM,?,?,–,–,?
COc1ccc(-c2cc(-c3cc(OC)ccc3O)[nH]n2)cc1,–,?,?,6.7µM,?,28µM
Cc1ccc2nc(Cl)c(/C=N/Nc3ccc(C(=O)O)cc3)cc2c1,50µM,?,?,?,–,–
Cc1cc(C=C2C(=O)c3ccccc3C2=O)c(C)n1C,40µM,–,–,–,–,–
CCCCn1c(C23CC4CC(CC(C4)C2)C3)n[nH]c1=S,·,?,–,–,–,32µM
Cc1csc(NC(=O)CCNC(=O)c2ccc([N+](=O)[O-])cc2)n1,–,?,–,–,–,–
COc1cccc(C(=O)Nc2ccc3ccccc3c2)c1,–,–,–,–,–,–
CC(C)(CNC(=O)CNC(=O)c1ccccc1F)N1CCOCC1,–[12.7 µM],–,–,–,–,–
Cc1nc2sc3c(c2c2nc(C(=O)NCCN4CCOCC4)nn12)CCC3,·,–,·,·,·,·
CCOc1cc(/C=C\[N+](=O)[O-])ccc1OCC(=O)N1CCOCC1,10µM,–,–,21µM,–,–
CCOc1cc(C(=O)NCc2ccc(C)cc2)ccc1OCC(=O)N1CCOCC1,–,–,·,–,–,–
COc1cccc(C(=O)/C(C#N)=N/Nc2cccc(-c3ccnc(C)n3)c2)c1,50.1µM,–,?,–,–,?
NC(=O)/C(=C\c1ccco1)NC(=O)c1ccco1,·,–,·,–,·,·
Cn1cccc1/C=C1\SC(=Nc2ccc(O)cc2)NC1=O,–,–,–,–,–,–
CN=C1S/C(=C\c2ccc(OCC(=O)OC)c(OC)c2)C(=O)N1C,?,?,–,–,–,–
CCSc1ncc(Cl)c(C(=O)Nc2c(C(=O)Nc3ccccc3)oc3ccccc23)n1,–,–,–,·,–,–
Cc1cccn2c(=O)c(C=Nc3c(C)n(C)n(-c4ccccc4)c3=O)c(N3CCCC3)nc12,–,·,–,·,·,·
COc1cc(-c2csc(NC3CCCCC3)n2)cc(OC)c1OC,25µM,?,?,–,–,?
SMILES,G9a inh,12-LOX inh,BAZ2B block,PLK1 PBD block,HP1b chromo inh,JMJD2A Tudor inh
COc1ccc(-c2cc(=O)c3c(OC)c(OC)c(OC)c(OC)c3o2)cc1OC,?,?,–,–,–,–
COc1ccccc1C(=O)NC(=S)Nc1ccc(Cc2ccncc2)cc1,32µM,?,?,–,–,–
C/C(=N/Nc1ccc([N+](=O)[O-])cc1[N+](=O)[O-])C(C)(C)C,·,–,·,·,·,·
Oc1c(Br)cc(Br)cc1/C=N/NC(=S)N[C@H]1CC2C=CC1C2 (some centres undefined),·,–,–,?,–,40µM
CNC(=S)N/N=C/c1ccccc1Cl,–,–,–,–,–,–
CC(C)N(C1=N/C(=C\c2ccco2)C(=O)N1c1ccccc1)C(C)C,?,–,–,–,–,–
COC(=O)C(C#N)c1nc2ccccc2nc1N1CCCC1 (centres undefined),–[12.7 µM],–,?,–,–,–
COc1ccc(/C=N/NC(=O)Nc2cccc3nsnc23)cc1,–,–,–,23.8µM,–,70.8µM
CCCCC1(C)NC(=S)N2N1C(=S)NC2(C)CCCC (centres undefined),1.8µM,?,79µM,–,?,5.6µM
COc1ccc(-c2[nH]c(-c3ccc(C)cc3)nc2SCC(=O)Nc2nccs2)cc1,44.7µM,–,?,–,?,?

# Screening results as filed in PubChem BioAssay.
